# Results taken from PubChem BioAssay (NCATS).
# Inconclusive results are not listed. A number with no mark means an inactive call. Activity calls are given as the source filed them. Calls come from the whole dose curve; as a rule, active = well fitted curve in the direction sought with a large enough effect; inconclusive = small, poorly fitted or top-dose-only effect, or another doubt; inactive = no such curve, though single readings can be large; an effect the other way counts as inactive or inconclusive.
# Assay: qHTS to identify inhibitors of the type 1 interferon - major histocompatibility complex class I in skeletal muscle: primary screen against the NCATS Pharmaceutical Collection (AID 1347407);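 note: luminescence of HiBiT knocked into endogenous HLA-B as interferon-induced MHC class I level; % is set by controls: 0 for no effect and ±100 for the full control effect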
# Conditions: human skeletal muscle cells, IFN-b-induced MHC-I HiBiT luminescence, 24 h; series mostly up to 45.9 µM; activity change, negative = inhibition: at the top concentration
# Outline: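 Luminescence from HiBiT-tagged endogenous HLA-B*08:01 served as the read-out of IFN-beta-induced MHC class I in CRISPR-engineered C25cl48 myoblasts. Cells received 4 ng/ml IFN-beta plus compound (high final 46 uM, […]) for 24 h.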
row,SMILES,"activity change, negative = inhibition [%]"
1,COc1ccnc(CS(=O)c2nc3ccc(OC(F)F)cc3[nH]2)c1OC (stereo not given),-9.18
2,CN(C)CCN(Cc1ccc(Cl)cc1)c1ccccn1,-16.8
3,OC[C@H]1O[C@@H](OCCc2ccc(O)cc2)[C@H](O)[C@@H](O)[C@H]1O,-10.6
4,C[C@@H]1C[C@H]2[C@@H]3CCC4=CC(=O)C=C[C@]4(C)[C@@]3(F)[C@@H](O)C[C@]2(C)[C@@]1(O)C(=O)CO,-33.6

# Assay: qHTS to identify inhibitors of the type 1 interferon - major histocompatibility complex class I in skeletal muscle: primary screen against the NCATS Mechanism Interrogation Plate v5.0 (MIPE) Libary (AID 1347411); note: nearly all actives have a fitted effect of over 65% in size; note: potency is the fitted concentration of half-maximal effect;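 for activity change, negative = inhibition: plate controls were vehicle for no effect and reference inhibitor for full effect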
# Conditions: iHSKM cells + IFN-b, HiBiT-tagged MHC-I luminescence, 24 h; series mostly up to 45.8 µM; activity change, negative = inhibition: at the top concentration
# Outline: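 Luminescence from HiBiT-tagged endogenous HLA-B*08:01 served as the MHC class I read-out. CRISPR-engineered C25cl48 human myoblasts received 4.0 ng/ml IFN-beta plus compound for 24 hrs, with an 11-point, 1:3 series topping at 46 uM final.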
SMILES,"activity change, negative = inhibition",Potency
COc1cc(F)c(C(C)C)cc1-c1ccc(C(F)(F)F)cc1CN1C(=O)O[C@H](c2cc(C(F)(F)F)cc(C(F)(F)F)c2)[C@@H]1C,11.5%,–
CN(C)CCCNC(=O)c1ccc(-c2cc(O)c3ncccc3c2)cc1,0.779%,–
O=C(NC[C@H](O)CO)c1ccncc1Nc1ccc(I)cc1F,-23.9%,–
CC1=C(C(=O)Nc2cc3cn[nH]c3cc2F)C(c2ccc(C(F)(F)F)cc2)CC(=O)N1 (stereo not given),-20.8%,–
Cc1cnc(CNC(=O)c2c(=O)c3ccc(N4CCCN(C)CC4)nc3n3c2sc2ccccc23)cn1,-4.9% [at 8.44 µM],–
O=C1C(c2c(O)[nH]c3ccccc23)=Nc2ccccc21,-0.898%,–
O=C(O)CCC=CCC[C@@H]1[C@H](N2CCCCC2)[C@@H](O)C[C@@H]1OCc1ccc(-c2ccccc2)cc1,-2.76%,–
COc1ccc(-c2oc3c(CC=C(C)C)c(O)cc(O)c3c(=O)c2O)cc1,-23.6%,–
CC(C)CNc1ccnc(NCc2csc(-c3ccccc3)n2)n1,–,16.5 µM (active)
Cc1ccc(C2=Nc3ccc(Cl)cc3OC2)cc1,7.45%,–
COc1ccnc(CS(=O)c2nc3ccc(OC(F)F)cc3[nH]2)c1OC (stereo not given),-29.2%,–
